Measurements: PubChem BioAssay AID1159580 (chemical genetic matrix, 2015)
Among all 5,500 compounds or so, about 2,000 (36%) were called active. About 18% were inconclusive and are not listed. Cut-off read from the data, not from the text of the source: active = normalized growth mostly below about 0.91 (no sharp cut-off); inconclusive = no clear call, values can overlap the other calls; inactive = mostly above about 0.92. The list shows a part of the results.

Test: chemical genetic growth profiling, strain panel (AID 1159580);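 note: tested at 20 µM; growth read once vehicle control cultures reached saturation at 30 °C; 1 = growth at the plate median or of vehicle wells; lower values mean less growth of the strain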
Settings: growth OD
[1] = S. cerevisiae deletion strains, locus YDL101C, strain DUN1, hits give low values
[2] = S. cerevisiae deletion strains, locus YHR030C, strain SLT2, hits give low values

Measured: normalized growth

Cc1ccc(OCc2nnc(SCC(=O)c3ccc(F)cc3)n2-c2ccccc2)c2c1CCC2
inactive: S. cerevisiae deletion strains, locus YAL013W, strain DEP1, hits give low values 0.982 | S. cerevisiae deletion strains, locus YBR229C, strain ROT2, hits give low values 0.987 | [1] 0.961 | S. cerevisiae deletion strains, locus YDL134C, strain PPH21, hits give low values 0.982 | S. cerevisiae deletion strains, locus YDR150W, strain NUM1, hits give low values 0.972 | S. cerevisiae deletion strains, locus YEL061C, strain CIN8, hits give low values 0.982 | S. cerevisiae deletion strains, locus YGR078C, strain PAC10, hits give low values 0.966 | S. cerevisiae deletion strains, locus YGR229C, strain SMI1, hits give low values 0.984 | [2] 0.964 | S. cerevisiae deletion strains, locus YHR087W, strain rtc3, hits give low values 0.957 | S. cerevisiae deletion strains, locus YJL187C, strain SWE1, hits give low values 0.983 | S. cerevisiae deletion strains, locus YJR043C, strain POL32, hits give low values 0.969 | S. cerevisiae deletion strains, locus YJR075W, strain HOC1, hits give low values 0.986 | S. cerevisiae deletion strains, locus YLR039C, strain RIC1, hits give low values 0.968 | S. cerevisiae deletion strains, locus YLR058C, strain SHM2 (second series), hits give low values 0.978 | S. cerevisiae deletion strains, locus YLR085C, strain ARP6, hits give low values 0.957 | S. cerevisiae deletion strains, locus YLR262C, strain YPT6, hits give low values 0.961 | S. cerevisiae deletion strains, locus YML094W, strain GIM5, hits give low values 0.947 | S. cerevisiae deletion strains, locus YMR219W, strain ESC1, hits give low values 0.99 | S. cerevisiae deletion strains, locus YMR263W, strain SAP30, hits give low values 0.982 | S. cerevisiae deletion strains, locus YMR307W, strain GAS1, hits give low values 1.01 | S. cerevisiae deletion strains, locus YNL128W, strain TEP1, hits give low values 0.992 | S. cerevisiae deletion strains, locus YNL153C, strain GIM3, hits give low values 0.989 | S. cerevisiae deletion strains, locus YNL298W, strain CLA4 (second series), hits give low values 0.972 | S. cerevisiae deletion strains, locus YNL322C, strain KRE1, hits give low values 0.993 | S. cerevisiae deletion strains, locus YNR030W, strain Alg12, hits give low values 0.98 | S. cerevisiae deletion strains, locus YOL006C, strain TOP1, hits give low values 0.963 | S. cerevisiae deletion strains, locus YPL055C, strain LGE1, hits give low values 0.956 | S. cerevisiae deletion strains, locus YPL241C, strain CIN2, hits give low values 1.04 | S. cerevisiae deletion strains, locus YPR135W, strain CTF4, hits give low values 0.867 | S. cerevisiae strains, strain wild type, hits give low values 0.971

CSc1nnc(COc2ccc(C)c3c2CCC3)n1-c1ccccc1
inactive: S. cerevisiae deletion strains, locus YAR019C, strain CDC15, hits give low values 0.982 | S. cerevisiae deletion strains, locus YBL105C, strain PKC1, hits give low values 0.98 | S. cerevisiae deletion strains, locus YBR135W, strain CKS1, hits give low values 0.986 | S. cerevisiae deletion strains, locus YBR136W, strain MEC1, hits give low values 0.984 | S. cerevisiae deletion strains, locus YBR160W, strain CDC28, hits give low values 0.984 | S. cerevisiae deletion strains, locus YDL017W, strain CDC7, hits give low values 0.991 | S. cerevisiae deletion strains, locus YDL028C, strain MPS1, hits give low values 0.991 | [1] 0.974 | S. cerevisiae deletion strains, locus YDL108W, strain KIN28, hits give low values 0.992 | S. cerevisiae deletion strains, locus YDL132W, strain cdc53, hits give low values 0.98 | S. cerevisiae deletion strains, locus YDL214C, strain PRR2, hits give low values 0.96 | S. cerevisiae deletion strains, locus YDR052C, strain DBF4, hits give low values 0.98 | S. cerevisiae deletion strains, locus YDR054C, strain cdc34, hits give low values 0.976 | S. cerevisiae deletion strains, locus YDR226W, strain ADK1, hits give low values 0.977 | S. cerevisiae deletion strains, locus YDR477W, strain SNF1, hits give low values 0.972 | S. cerevisiae deletion strains, locus YER123W, strain YCK3, hits give low values 0.96 | S. cerevisiae deletion strains, locus YER133W, strain GLC7, hits give low values 0.941 | S. cerevisiae deletion strains, locus YFL009W, strain cdc4, hits give low values 0.974 | S. cerevisiae deletion strains, locus YFL029C, strain CAK1, hits give low values 0.981 | S. cerevisiae deletion strains, locus YFR003C, strain YPI1, hits give low values 0.979 | S. cerevisiae deletion strains, locus YFR019W, strain FAB1, hits give low values 0.978 | S. cerevisiae deletion strains, locus YFR028C, strain CDC14, hits give low values 0.978 | S. cerevisiae deletion strains, locus YGR040W, strain KSS1, hits give low values 0.962 | S. cerevisiae deletion strains, locus YGR052W, strain FMP48, hits give low values 1.05 | S. cerevisiae deletion strains, locus YGR092W, strain DBF2, hits give low values 0.948 | [2] 1.1 | S. cerevisiae deletion strains, locus YHR079C, strain IRE1, hits give low values 1.05 | S. cerevisiae deletion strains, locus YHR082C, strain KSP1, hits give low values 1.02 | S. cerevisiae deletion strains, locus YHR205W, strain SCH9, hits give low values 0.972 | S. cerevisiae deletion strains, locus YIL147C, strain SLN1, hits give low values 0.987 | S. cerevisiae deletion strains, locus YJL095W, strain BCK1, hits give low values 1.03 | S. cerevisiae deletion strains, locus YJL128C, strain PBS2, hits give low values 0.931 | S. cerevisiae deletion strains, locus YJL157C, strain FAR1, hits give low values 0.968 | S. cerevisiae deletion strains, locus YJR016C, strain ILV3, hits give low values 0.988 | S. cerevisiae deletion strains, locus YJR066W, strain TOR1 (second series), hits give low values 0.934 | S. cerevisiae deletion strains, locus YJR066W, strain TOR1, hits give low values 1.07 | S. cerevisiae deletion strains, locus YKL048C, strain ELM1, hits give low values 0.964 | S. cerevisiae deletion strains, locus YKL067W, strain YNK1, hits give low values 0.966 | S. cerevisiae deletion strains, locus YKL101W, strain HSL1, hits give low values 0.964 | S. cerevisiae deletion strains, locus YKL193C, strain SDS22, hits give low values 0.98 | S. cerevisiae deletion strains, locus YKL203C, strain TOR2, hits give low values 1.04 | S. cerevisiae deletion strains, locus YLR113W, strain HOG1, hits give low values 0.924 | S. cerevisiae deletion strains, locus YLR133W, strain CKI1, hits give low values 0.979 | S. cerevisiae deletion strains, locus YLR403W, strain SFP1, hits give low values 0.968 | S. cerevisiae deletion strains, locus YML070W, strain DAK1, hits give low values 0.966 | S. cerevisiae deletion strains, locus YMR001C, strain CDC5, hits give low values 0.98 | S. cerevisiae deletion strains, locus YMR205C, strain PFK2 (second series), hits give low values 0.974 | S. cerevisiae deletion strains, locus YMR277W, strain FCP1, hits give low values 0.98 | S. cerevisiae deletion strains, locus YNL006W, strain LST8, hits give low values 0.98 | S. cerevisiae deletion strains, locus YNL020C, strain ARK1, hits give low values 0.976 | S. cerevisiae deletion strains, locus YNL161W, strain CBK1, hits give low values 0.982 | S. cerevisiae deletion strains, locus YNL183C, strain NPR1, hits give low values 1.05 | S. cerevisiae deletion strains, locus YNL207W, strain RIO2, hits give low values 0.979 | S. cerevisiae deletion strains, locus YNL222W, strain SSU72, hits give low values 0.985 | S. cerevisiae deletion strains, locus YNL307C, strain MCK1 (second series), hits give low values 0.968 | S. cerevisiae deletion strains, locus YOL078W, strain AVO1, hits give low values 0.987 | S. cerevisiae deletion strains, locus YOL136C, strain PFK27, hits give low values 0.963 | S. cerevisiae deletion strains, locus YOR061W, strain CKA2, hits give low values 0.959 | S. cerevisiae deletion strains, locus YOR119C, strain RIO1, hits give low values 0.992 | S. cerevisiae deletion strains, locus YOR231W, strain MKK1, hits give low values 1.02 | S. cerevisiae deletion strains, locus YOR329C, strain SCD5, hits give low values 0.987 | S. cerevisiae deletion strains, locus YPL031C, strain PHO85, hits give low values 0.961 | S. cerevisiae deletion strains, locus YPL153C, strain RAD53, hits give low values 0.959 | S. cerevisiae deletion strains, locus YPL204W, strain HRR25, hits give low values 0.967 | S. cerevisiae deletion strains, locus YPL209C, strain IPL1, hits give low values 0.983 | S. cerevisiae deletion strains, locus YPL256C, strain CLN2, hits give low values 0.995 | S. cerevisiae deletion strains, locus YPR025C, strain CCL1, hits give low values 0.984 | S. cerevisiae deletion strains, locus YPR106W, strain ISR1, hits give low values 0.98 | S. cerevisiae deletion strains, locus YPR111W, strain DBF20, hits give low values 0.97 | S. cerevisiae deletion strains, strain NNK1, hits give low values 0.975 | S. cerevisiae deletion strains, strain TSCII, hits give low values 0.974
